Tested on: Vero E6 infected with SARS-CoV-2
Assay: inhibition of SARS-CoV-2 cytopathic effect; higher = more antiviral protection, active = above 15
Conditions: 48 h

Measured: inhibition of SARS-CoV-2 cytopathic effect

Cc1cc(NC(=O)Nc2ccc(F)c(F)c2)n(-c2ccccc2)n1
inactive: 1 nM -0.5% | 8.33 nM -1.46% | 100 nM 0.29% | 833.33 nM -0.03% | 10000 nM 0.43%

Cc1ccc(/C(=C\CN2CCCC2)c2cccc(/C=C/C(=O)O)n2)cc1 [acrivastine]
inactive: 1 nM 0.5% | 8.33 nM -0.13% | 100 nM 0.75% | 833.33 nM 6.14% | 10000 nM 1.35%

CC[C@H](C)[C@H](N)C1=N[C@H](C(=O)N[C@@H](CC(C)C)C(=O)N[C@H](CCC(=O)O)C(=O)N[C@H](C(=O)N[C@H]2CCCCNC(=O)[C@H](CC(N)=O)NC(=O)[C@@H](CC(=O)O)NC(=O)[C@H](Cc3cnc[nH]3)NC(=O)[C@@H](Cc3ccccc3)NC(=O)[C@H]([C@@H](C)CC)NC(=O)[C@@H](CCCN)NC2=O)[C@@H](C)CC)CS1 [bacitracin]
inactive: 1 nM -0.71% | 8.33 nM 2.89% | 100 nM -2.3% | 833.33 nM -1.54% | 10000 nM -0.85%

CCCC[C@@H](C=O)NC(=O)[C@H](CC(C)C)NC(=O)OCc1ccccc1 [calpeptin]
active: 10000 nM 66.9%
inactive: 1 nM -1.61% | 8.33 nM -1.53% | 100 nM -2.86% | 833.33 nM 14.7%

Oc1cc(CNC(=S)/C=C/c2cc(O)c(O)c(Br)c2)cc(O)c1O
inactive: 1 nM 0.9% | 8.33 nM 0.99% | 100 nM 2.87% | 833.33 nM 5.44%
active: 10000 nM 19.8%

O=c1cc(N2CCOCC2)oc2c1ccc1ccccc12
inactive: 1 nM -1.26% | 8.33 nM 2.98% | 100 nM -0.06% | 833.33 nM 0.08% | 10000 nM -1.32%

CCN(CC)Cc1nccn1-c1ccc([N+](=O)[O-])cc1C(=O)c1ccccc1Cl [nizofenone]
inactive: 1 nM -1.17% | 8.33 nM 0.76% | 100 nM -0.2% | 833.33 nM 0.15% | 10000 nM 1.83%

CN(C)C(=O)COC(=O)Cc1ccc(OC(=O)c2ccc(NC(=N)N)cc2)cc1 [camostat-mesilate]
inactive: 1 nM 3.69% | 8.33 nM -0.38% | 100 nM 1.74% | 833.33 nM 1.93% | 10000 nM -2.24%

C/C(=C\C(=O)Nc1ccccc1C(=O)O)c1ccc2ccccc2c1
inactive: 1 nM 3.55% | 8.33 nM 3.85% | 100 nM 1.03% | 833.33 nM 1.37% | 10000 nM -2.89%

O=S1(=O)OC(c2ccc(O)cc2)(c2ccc(O)cc2)c2ccccc21 [phenolsulfonphthalein]
inactive: 1 nM -0.46% | 8.33 nM -1.87% | 100 nM -1.84% | 833.33 nM -1.16% | 10000 nM 3.89%

O=C(O)c1ccc(OCCn2ccnc2)cc1 [dazoxiben]
inactive: 1 nM 1.06% | 8.33 nM 2.92% | 100 nM 3.5% | 833.33 nM -0.21% | 10000 nM -0.65%

From the supplement of paper PMC13380429
